# Several values for one entry are separate records, joined by “and”; a condition that tells them apart may be missing. Identical values can stand only once. Records with an inconclusive call do not appear. Entries that show only a call come without a potency. A structure can be active in one record and inactive in another. Activity calls are given as the source filed them. Unless noted, the call rests on the fitted dose curve.
# What was measured:
# [1] = qHTS assay to identify small molecule antagonists of the vitamin D receptor (VDR) signaling pathway - cell viability counter screen (AID 743225; active means well fitted curve in the direction sought with a large enough effect in the repeat runs; an effect the other way counts as inactive or inconclusive; further: nearly all actives have a fitted effect of over 50% in size)
# Procedure, shortened: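 VDR-bla HEK 293T cells, 4 h pre-incubation at 37C, then compound plus 1-alpha,25-dihydroxyvitamin D3 (3 nM final) for 16 h. After the beta-lactamase FRET read, CellTiter-Glo was added to the same wells; luminescence after 30 min at room temperature.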
# [2] = qHTS assay to identify small molecule agonists of the NFkB signaling pathway (AID 1159509; active means well fitted curve in the direction sought with a large enough effect in the signal ratio in the repeat runs, not every such curve was filed as active; the % refers to the signal ratio; further: series mostly up to about 61 µM)
# Procedure, shortened: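 ME-180 NFkB-bla, 2,000 cells/well, overnight plating; cpd pinned in DMSO, 5 h 37 C; B/G FRET substrate 1.5 h RT; ex 405, em 460/530 nm.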
# [3] = qHTS assay to identify small molecule agonists of the NFkB signaling pathway - cell viability counter screen (AID 1159515); further: series mostly up to about 61 µM; nearly all actives have a fitted effect of over 55% in size
# Procedure, shortened: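 5 hr compound treatment of NFkB-bla ME-180 cells (2,000/well, seeded overnight beforehand), followed by reporter substrate for 1.5 hr. CellTiter-Glo added afterward; luminescence after 30 min RT.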
# [4] = qHTS assay to identify small molecule agonists of the endoplasmic reticulum stress response signaling pathway (AID 1159516; active means well fitted activation curve with a large enough effect in the signal ratio in the repeat runs, not every such curve was filed as active; the % refers to the signal ratio)
# Procedure, shortened: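 Reporter HeLa cells (ESRE-beta-lactamase) underwent 5 hr compound incubation at 37 C and 5% CO2 in quantitative HTS format. Detection followed 2 hr of FRET substrate loading at room temperature.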
# [5] = qHTS assay to identify small molecule agonists of the endoplasmic reticulum stress response signaling pathway - cell viability counter screen (AID 1159517);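 further: HeLa cells carrying an ER stress response element beta-lactamase reporter; series mostly up to about 61 µM; nearly all actives have a fitted effect of over 50% in size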
# Procedure, shortened: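 HeLa cells carrying an ESRE-driven beta-lactamase reporter receive compound for 5 hr at 37 C. Cell viability is then gauged with CellTiter-Glo by luminescence, 30 min at room temperature.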
# [6] = qHTS assay to identify small molecule antagonists of the retinoid-related orphan receptor gamma (ROR-gamma) signaling pathway - cell viability counter screen (AID 1159520; active means well fitted curve in the direction sought with a large enough effect in the repeat runs; an effect the other way counts as inactive or inconclusive; further: nearly all actives have a fitted effect of over 50% in size)
# Procedure, shortened: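 Cytotoxicity was read from cellular ATP (CellTiter-Glo luminescence) after 16 hr at 37 C with 1 uM doxycycline induction. The inducer was added 2 hr after compound transfer to Tet-on ROR gamma CHO cells.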
# [7] = target: Nuclear receptor ROR-gamma (Homo sapiens) (UniProt P51449); test: qHTS assay to identify small molecule antagonists of the retinoid-related orphan receptor gamma (ROR-gamma) signaling pathway (AID 1159521; active means well fitted curve in the direction sought with a large enough effect in the repeat runs; an effect the other way counts as inactive or inconclusive; further: nearly all actives have a fitted effect of over 50% in size; further: potency means the concentration at half of the fitted maximal effect)
# Procedure, shortened: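 Tet-on RORγ CHO cells carrying a ROR response element–luciferase reporter were pretreated with compounds for 2 h, then induced with 1 uM (final) doxycycline hyclate for 16 h at 37 C. Antagonism was read as decreased ONE-Glo luminescence.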
# [8] = qHTS assay to identify small molecule agonists of the AP-1 signaling pathway - cell viability counter screen (AID 1159525); further: nearly all actives have a fitted effect of over 55% in size
# Procedure, shortened: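 Luminescent ATP readout (Cell Titer Glo, 30 min RT), normalised to DMSO and tetra n-octyl ammonium bromide controls. Cells were ME-180 AP-1-bla in 0.5% dialyzed FBS Opti-MEM, with a 5 h, 37 °C compound exposure.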
# [9] = qHTS assay to identify small molecule agonists of the AP-1 signaling pathway (AID 1159526)
# [10] = qHTS assay to identify small molecule agonists of the vitamin D receptor (VDR) signaling pathway - cell viability counter screen (AID 743224; active means well fitted curve in the direction sought with a large enough effect in the repeat runs; an effect the other way counts as inactive or inconclusive)
# Procedure, shortened: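 Here cell health was gauged by luminescent ATP detection (CellTiter-Glo, 30 min RT) in VDR-bla cells that had been incubated with test compounds for 16 h at 37C and 5% CO2.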
Structure (SMILES),Potency [1],outcome [2],outcome [3],outcome [4],Potency [5],Potency [6],Potency [7],Potency [8],Potency [9],Potency [10]
Clc1ccc(Cl)c(Cl)c1Cl,inactive,inactive,inactive,inactive,inactive,inactive,inactive,inactive,inactive,–
Cc1cc(Cc2ccc(N)c(C)c2)ccc1N,inactive,inactive,inactive,inactive,inactive,inactive,inactive,inactive,inactive,–
CC(C)(N=C=O)c1cccc(C(C)(C)N=C=O)c1,inactive,inactive,inactive,inactive,inactive,inactive,inactive,inactive,inactive,–
Cc1cc(NS(=O)(=O)c2ccc(N)cc2)no1,inactive,inactive,inactive,inactive,inactive,inactive,inactive,inactive,inactive,–
CCCCCCCCCCC=CC1CC(=O)OC1=O (configuration not stated),inactive,inactive,inactive,inactive,inactive,inactive,54.8 µM (active) and inactive,inactive,inactive,inactive
Cn1c([N+](=O)[O-])cnc1COC(N)=O,inactive,inactive,inactive,inactive,inactive,inactive,inactive,inactive,inactive,inactive
CCCCC(CC)C(=O)OCCOCCOCCOC(=O)C(CC)CCCC (configuration not stated),inactive,inactive,inactive,inactive,inactive,inactive,inactive,inactive,inactive,–
COCC(=O)O,inactive,inactive,inactive,inactive,inactive,inactive,inactive,inactive,inactive,inactive
CC#C[C@]1(O)CC[C@H]2[C@@H]3CCC4=CC(=O)CCC4=C3[C@@H](c3ccc(N(C)C)cc3)C[C@@]21C,inactive,inactive,inactive,inactive,inactive,inactive,30.6 µM (active) and 26.6 µM (active),inactive,inactive,–
O=S(=O)(Oc1ccc(Cl)cc1Cl)c1ccccc1,inactive,inactive,inactive,inactive,inactive,inactive,inactive,inactive,inactive,–
NCc1cccc(CN)c1,inactive,inactive,inactive,inactive,inactive,inactive,inactive,inactive,inactive,–
CCCCCCC(C)(C)S,inactive,inactive,inactive,inactive,inactive,inactive,inactive,inactive,inactive,–
O=C(Cl)c1c(Cl)c(Cl)c(C(=O)Cl)c(Cl)c1Cl,inactive,inactive,inactive,inactive,inactive,inactive,inactive,inactive,inactive,inactive
OC[C@@H](O)[C@@H](O)[C@H](O)[C@@H](O)CO,inactive,inactive,inactive,inactive,inactive,inactive,inactive,inactive,inactive,inactive
CCC(=O)O,inactive,inactive,inactive,inactive,inactive,inactive,inactive,inactive,inactive,inactive
C[C@@H]1O[C@@H](OC[C@H]2O[C@@H](Oc3c(-c4ccc(O)c(O)c4)oc4cc(O)cc(O)c4c3=O)[C@H](O)[C@@H](O)[C@@H]2O)[C@H](O)[C@H](O)[C@H]1O,inactive,inactive,inactive,inactive,inactive,inactive,inactive,inactive,inactive,–
CNC[C@H](O)[C@@H](O)[C@H](O)[C@H](O)CO,inactive,inactive,inactive,inactive,inactive,inactive,inactive,inactive,inactive,–
Nc1c(S(=O)(=O)O)cc(Br)c2c1C(=O)c1ccccc1C2=O,inactive,inactive,inactive,inactive,inactive,inactive,inactive,inactive,inactive,–
Nc1cc(-c2ccncc2)c[nH]c1=O,inactive,inactive,inactive,inactive,inactive,inactive,inactive,inactive,inactive,inactive
CC(=O)CCc1ccccc1,inactive,inactive,inactive,inactive,inactive,inactive,inactive,inactive,inactive,–
Oc1ccc(OCc2ccccc2)cc1,inactive,inactive,inactive,inactive,inactive,inactive,inactive,inactive,inactive,–
C=C1C2CCC(C2)C1(C)C (configuration not stated),inactive,inactive,inactive,inactive,inactive,inactive,inactive,inactive,inactive,inactive
C=C(C)C(=O)OCCCCCCCCCCCC,inactive,inactive,inactive,inactive,inactive,inactive,inactive,inactive,inactive,–
CCc1ccc(O)cc1,inactive,inactive,inactive,inactive,inactive,inactive,inactive,inactive,inactive,–
CC1Cc2ccccc2N1NC(=O)c1ccc(Cl)c(S(N)(=O)=O)c1 (configuration not stated),inactive,inactive,inactive,inactive,inactive,inactive,inactive,inactive,inactive,–
CC1(C)O[C@@H]2C[C@H]3[C@@H]4C[C@H](F)C5=CC(=O)CC[C@]5(C)[C@H]4[C@@H](O)C[C@]3(C)[C@]2(C(=O)CO)O1,inactive,inactive,inactive,inactive,inactive,inactive,inactive,inactive,inactive,–

# Reference: PubChem BioAssay (Tox21)
